Out of some 5,500 compounds screened, about 2,000 (36%) were called active. Roughly 18% stayed inconclusive and do not appear here. No stated cut-off is given here; in the data, active means normalized growth mostly below about 0.91 (no sharp cut-off); inconclusive means no clear call, values can overlap the other calls; inactive means mostly above about 0.92. The list shows a part of the results.
Experiment: chemical genetic growth profiling, strain panel (AID 1159580);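 further: tested at 20 µM; growth read once vehicle control cultures reached saturation at 30 °C; 1 = growth at the plate median or of vehicle wells; lower values mean less growth of the strain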
Conditions: growth OD

Measured: normalized growth

C[N+](C)(C)CC(=O)[O-]
inactive: S. cerevisiae deletion strains, locus YJR075W, strain HOC1, hits give low values 0.977 | S. cerevisiae deletion strains, locus YKL009W, strain mrt4, hits give low values 0.972 | S. cerevisiae deletion strains, locus YKL068W, hits give low values 0.976 | S. cerevisiae deletion strains, locus YKL085W, strain MDH1 (second series), hits give low values 0.978 | S. cerevisiae deletion strains, locus YKL085W, strain MDH1, hits give low values 0.978 | S. cerevisiae deletion strains, locus YKL160W, strain elf1, hits give low values 0.995 | S. cerevisiae deletion strains, locus YKL190W, strain CNB1, hits give low values 0.976 | S. cerevisiae deletion strains, locus YKR001C, strain vps1, hits give low values 0.982 | S. cerevisiae deletion strains, locus YKR026C, strain gcn3, hits give low values 1.02 | S. cerevisiae deletion strains, locus YKR091W, strain srl3, hits give low values 0.976 | S. cerevisiae deletion strains, locus YLL001W, strain dnm1, hits give low values 0.949 | S. cerevisiae deletion strains, locus YLL026W, hits give low values 0.982 | S. cerevisiae deletion strains, locus YLL041C, strain sdh2, hits give low values 0.963 | S. cerevisiae deletion strains, locus YLR027C, strain aat2, hits give low values 0.989 | S. cerevisiae deletion strains, locus YLR039C, strain RIC1, hits give low values 0.952 | S. cerevisiae deletion strains, locus YLR058C, strain SHM2, hits give low values 1 | S. cerevisiae deletion strains, locus YLR102C, strain apc9, hits give low values 0.992 | S. cerevisiae deletion strains, locus YLR113W, strain HOG1, hits give low values 0.981 | S. cerevisiae deletion strains, locus YLR221C, strain rsa3, hits give low values 1 | S. cerevisiae deletion strains, locus YLR258W, strain gsy2, hits give low values 0.985 | S. cerevisiae deletion strains, locus YLR262C, strain YPT6 (second series), hits give low values 0.948 | S. cerevisiae deletion strains, locus YLR262C, strain YPT6, hits give low values 0.938 | S. cerevisiae deletion strains, locus YLR268W, strain sec22, hits give low values 0.96 | S. cerevisiae deletion strains, locus YLR320W, strain mms22, hits give low values 1.01 | S. cerevisiae deletion strains, locus YLR330W, strain CHS5, hits give low values 0.99 | S. cerevisiae deletion strains, locus YLR342W, strain FKS1 (second series), hits give low values 1.04 | S. cerevisiae deletion strains, locus YLR342W, strain FKS1, hits give low values 0.988 | S. cerevisiae deletion strains, locus YLR357W, strain rsc2, hits give low values 0.969 | S. cerevisiae deletion strains, locus YLR370C, strain arc18, hits give low values 0.985 | S. cerevisiae deletion strains, locus YLR371W, strain rom2, hits give low values 0.993 | S. cerevisiae deletion strains, locus YLR384C, strain iki3, hits give low values 0.967 | S. cerevisiae deletion strains, locus YLR418C, strain cdc73, hits give low values 0.99 | S. cerevisiae deletion strains, locus YML016C, strain PPZ1, hits give low values 1.01 | S. cerevisiae deletion strains, locus YML032C, strain rad52, hits give low values 0.97 | S. cerevisiae deletion strains, locus YML120C, strain ndi1, hits give low values 0.98 | S. cerevisiae deletion strains, locus YML124C, strain tub3, hits give low values 0.992 | S. cerevisiae deletion strains, locus YMR058W, strain fet3, hits give low values 0.987 | S. cerevisiae deletion strains, locus YMR078C, strain ctf18, hits give low values 0.981 | S. cerevisiae deletion strains, locus YMR125W, strain sto1, hits give low values 0.951 | S. cerevisiae deletion strains, locus YMR129W, hits give low values 0.975 | S. cerevisiae deletion strains, locus YMR205C, strain PFK2, hits give low values 0.986 | S. cerevisiae deletion strains, locus YMR223W, strain ubp8, hits give low values 1.03 | S. cerevisiae deletion strains, locus YMR231W, strain pep5, hits give low values 0.972 | S. cerevisiae deletion strains, locus YMR263W, strain SAP30, hits give low values 0.977 | S. cerevisiae deletion strains, locus YMR307W, strain GAS1, hits give low values 1.04 | S. cerevisiae deletion strains, locus YNL067W, strain RPL9B, hits give low values 0.982 | S. cerevisiae deletion strains, locus YNL071W, strain lat1, hits give low values 0.989 | S. cerevisiae deletion strains, locus YNL128W, strain TEP1, hits give low values 0.989 | S. cerevisiae deletion strains, locus YNL153C, strain GIM3, hits give low values 0.985 | S. cerevisiae deletion strains, locus YNL183C, strain NPR1, hits give low values 0.938 | S. cerevisiae deletion strains, locus YNL209W, strain ssb2, hits give low values 0.995 | S. cerevisiae deletion strains, locus YNL233W, strain BNI4, hits give low values 0.997 | S. cerevisiae deletion strains, locus YNL248C, strain rpa49, hits give low values 1.01 | S. cerevisiae deletion strains, locus YNL250W, strain rad50, hits give low values 0.991 | S. cerevisiae deletion strains, locus YNL271C, strain bni1, hits give low values 0.992 | S. cerevisiae deletion strains, locus YNL298W, strain CLA4, hits give low values 0.97 | S. cerevisiae deletion strains, locus YNL307C, strain MCK1, hits give low values 0.999 | S. cerevisiae deletion strains, locus YNL322C, strain KRE1 (second series), hits give low values 0.964 | S. cerevisiae deletion strains, locus YNL322C, strain KRE1, hits give low values 0.99 | S. cerevisiae deletion strains, locus YNR049C, strain mso1, hits give low values 0.974 | S. cerevisiae deletion strains, locus YNR052C, strain pop2, hits give low values 0.984 | S. cerevisiae deletion strains, locus YOL006C, strain TOP1, hits give low values 0.975 | S. cerevisiae deletion strains, locus YOL012C, strain htz1 0.729 | S. cerevisiae deletion strains, locus YOL147C, strain pex11, hits give low values 1 | S. cerevisiae deletion strains, locus YOR001W, strain rrp6, hits give low values 0.969 | S. cerevisiae deletion strains, locus YOR061W, strain CKA2, hits give low values 1 | S. cerevisiae deletion strains, locus YOR069W, strain VPS5, hits give low values 0.995 | S. cerevisiae deletion strains, locus YOR070C, strain gyp1, hits give low values 0.994 | S. cerevisiae deletion strains, locus YOR080W, strain dia2, hits give low values 0.951 | S. cerevisiae deletion strains, locus YOR083W, strain WHI5, hits give low values 0.971 | S. cerevisiae deletion strains, locus YOR106W, strain vam3, hits give low values 0.925 | S. cerevisiae deletion strains, locus YOR136W, strain idh2, hits give low values 0.985 | S. cerevisiae deletion strains, locus YOR144C, strain elg1, hits give low values 0.991 | S. cerevisiae deletion strains, locus YOR184W, strain ser1, hits give low values 0.989 | S. cerevisiae deletion strains, locus YOR231W, strain MKK1, hits give low values 0.986 | S. cerevisiae deletion strains, locus YOR265W, strain rbl2, hits give low values 0.985 | S. cerevisiae deletion strains, locus YOR270C, strain vph1, hits give low values 0.956 | S. cerevisiae deletion strains, locus YOR290C, strain snf2, hits give low values 1 | S. cerevisiae deletion strains, locus YOR316C, strain cot1, hits give low values 0.972 | S. cerevisiae deletion strains, locus YPL051W, strain arl3, hits give low values 0.99 | S. cerevisiae deletion strains, locus YPL055C, strain LGE1, hits give low values 0.944 | S. cerevisiae deletion strains, locus YPL078C, strain atp4, hits give low values 0.954 | S. cerevisiae deletion strains, locus YPL106C, strain sse1, hits give low values 0.982 | S. cerevisiae deletion strains, locus YPL240C, strain hsp82, hits give low values 0.976 | S. cerevisiae deletion strains, locus YPL241C, strain CIN2, hits give low values 0.999 | S. cerevisiae deletion strains, locus YPL256C, strain CLN2, hits give low values 1 | S. cerevisiae deletion strains, locus YPR119W, strain clb2, hits give low values 0.994 | S. cerevisiae deletion strains, locus YPR141C, strain kar3, hits give low values 0.979 | S. cerevisiae deletion strains, locus YPR163C, strain tif3, hits give low values 0.992 | S. cerevisiae deletion strains, locus YPR167C, strain met16, hits give low values 0.986 | S. cerevisiae deletion strains, strain wtn01, hits give low values 0.96 | S. cerevisiae strains, strain wild type, hits give low values 0.996

From PubChem BioAssay AID1159580 (chemical genetic matrix, 2015)
